# Source: the supplement of paper PMC8728848
# This excerpt belongs to a sample that is enriched for the strongest signals.
# B1: PX14375D-bvu-513-34-513 (Bacteroides vulgatus) (protein)
# chain: TEDTFWKDETDFNLALTSCYTPLKNALNGGYYGTRGVMLRIARADEVDFRNDISDVYTVNRFTNSNTNSLTQGMFYQFYNALYRTNSIMQKLEEKKEQFSTDFQNSVKGECLFIRGFYLFQLAKEFKDAPLRLTASQSPSTFPLAKSSQADIWAQAKEDLKTAASLLPITNKIGKPTQGAAYAALGKIYVYEENWQEAINVLEPLTQNPYTYKLVEDFNWNFDDTHENNAESIFELLIEDVGGTDLWGDGENINSTQSNTRPKEYAAAEVGGWYEANPTQQIMDIFWKEKDKDGNFDYRARCSVAWDYEGCTYYQRPFREVFAQDKWKTYWILKYQNWKTQKDEPAPPKSFINERAIRYADVLLMLAEAYMNKGALDTSIGYINQIRRRANLNDYSGPITKEGVFEDLVHQRAIEFFVEGERFYDLRRWGLLEQTLKTCDDTRYKNYQTGKSDNINKFNYFPIPAKELDTNPLCTPSEGW
# Assays:
# Experiment in all cases: glycan array binding signal (z-score within array); higher = stronger binding
# Conditions in all cases: glycan notation: IUPAC condensed, linker removed
# [1] = target: Fuc(a1-2)Gal
# Procedure, shortened: (§1)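 Glycan array binding is given as a within-array Z-score, which can be read as non-binding when negative. The arrays, 3228 of them, came from the Consortium for Functional Glycomics database and were retained only where the protein sequence was available. Z-scores were averaged across arrays of the same protein sequence at different concentrations or buffers and across linkers.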
# [2] = target: Fuc(a1-2)Gal(b1-3)GlcNAc
# Procedure, shortened: as §1
# [3] = target: Fuc(a1-2)Gal(b1-3)GlcNAc(b1-2)Man(a1-3)[Fuc(a1-2)Gal(b1-3)GlcNAc(b1-2)Man(a1-6)]Man(b1-4)GlcNAc(b1-4)GlcNAc
# Procedure, shortened: as §1
# [4] = target: Fuc(a1-2)Gal(b1-3)GlcNAc(b1-2)Man(a1-3)[Fuc(a1-2)Gal(b1-3)GlcNAc(b1-2)Man(a1-6)]Man(b1-4)GlcNAc(b1-4)[Fuc(a1-6)]GlcNAc
# Procedure, shortened: as §1
# [5] = target: Fuc(a1-2)Gal(b1-3)GlcNAc(b1-3)GalNAc
# Procedure, shortened: as §1
# [6] = target: Fuc(a1-2)Gal(b1-3)[Fuc(a1-4)]GlcNAc(b1-2)Man(a1-3)[Fuc(a1-2)Gal(b1-3)[Fuc(a1-4)]GlcNAc(b1-2)Man(a1-6)]Man(b1-4)GlcNAc(b1-4)[Fuc(a1-6)]GlcNAc(b1-4)[Fuc(a1-6)]GlcNAc
# Procedure, shortened: as §1
# [7] = target: Fuc(a1-2)Gal(b1-4)GlcNAc
# Procedure, shortened: as §1
# [8] = target: Fuc(a1-2)Gal(b1-4)[Fuc(a1-3)]GlcNAc(b1-2)Man(a1-3)[Fuc(a1-2)Gal(b1-4)[Fuc(a1-3)]GlcNAc(b1-2)Man(a1-6)]Man(b1-4)GlcNAc(b1-4)[Fuc(a1-6)]GlcNAc
# Procedure, shortened: as §1
# [9] = target: Fuc(a1-2)Gal6S(b1-4)Glc
# Procedure, shortened: as §1
# [10] = target: Fuc(a1-2)[Gal(a1-3)]Gal(b1-3)GlcNAc(b1-3)GalNAc
# Procedure, shortened: as §1
# [11] = target: Fuc(a1-2)[Gal(a1-4)]Gal(b1-4)GlcNAc
# Procedure, shortened: as §1
# [12] = target: Fuc(a1-3)[Gal(b1-4)]GlcNAc(b1-2)Man
# Procedure, shortened: as §1
# [13] = target: Fuc(a1-3)[Gal(b1-4)]GlcNAc(b1-2)Man(a1-3)[Fuc(a1-3)[Gal(b1-4)]GlcNAc(b1-2)Man(a1-6)]Man(b1-4)GlcNAc(b1-4)GlcNAc
# Procedure, shortened: as §1
# [14] = target: Fuc(a1-3)[Gal(b1-4)]GlcNAc(b1-6)GalNAc
# Procedure, shortened: as §1
# [15] = target: Gal(a1-3)Gal(b1-3)GlcNAc(b1-2)Man
# Procedure, shortened: as §1
# [16] = target: Gal(a1-3)Gal(b1-4)GlcNAc(b1-6)GalNAc
# Procedure, shortened: as §1
# [17] = target: Gal(a1-3)[Gal(a1-4)]Gal(b1-4)GlcNAc
# Procedure, shortened: as §1
# [18] = target: Gal(a1-4)Gal(b1-4)GlcNAc
# Procedure, shortened: as §1
# [19] = target: Gal(b1-2)Gal
# Procedure, shortened: as §1
# [20] = target: Gal(b1-4)GlcNAc
# Procedure, shortened: as §1
# [21] = target: Gal(b1-4)GlcNAc(b1-3)Gal(b1-4)Glc
# Procedure, shortened: as §1
# [22] = target: Gal(b1-4)GlcNAc(b1-3)Gal(b1-4)GlcNAc(b1-2)Man(a1-3)[Gal(b1-4)GlcNAc(b1-3)Gal(b1-4)GlcNAc(b1-2)Man(a1-6)]Man(b1-4)GlcNAc(b1-4)GlcNAc
# Procedure, shortened: as §1
# [23] = target: GalNAc(b1-3)Gal
# Procedure, shortened: as §1
# [24] = target: GalNAc(b1-3)Gal(a1-4)Gal(b1-4)GlcNAc(b1-3)Gal(b1-4)Glc
# Procedure, shortened: as §1
# [25] = target: Glc(b1-4)Glc
# Procedure, shortened: as §1
# [26] = target: GlcA3S(b1-3)Gal(b1-4)GlcNAc(b1-3)Gal(b1-4)Glc
# Procedure, shortened: as §1
# [27] = target: GlcNAc(b1-2)[GlcNAc(b1-4)]Man(a1-3)[GlcNAc(b1-4)][GlcNAc(b1-2)Man(a1-6)]Man(b1-4)GlcNAc(b1-4)GlcNAc
# Procedure, shortened: as §1
# [28] = target: GlcNAc(b1-3)Gal(b1-4)Glc
# Procedure, shortened: as §1
# [29] = target: GlcNAc(b1-3)Gal(b1-4)GlcNAc(b1-2)Man(a1-3)[GlcNAc(b1-3)Gal(b1-4)GlcNAc(b1-2)Man(a1-6)]Man(b1-4)GlcNAc(b1-4)[Fuc(a1-6)]GlcNAc
# Procedure, shortened: as §1
# [30] = target: GlcNAc(b1-3)Gal(b1-4)GlcNAc(b1-3)Gal(b1-4)GlcNAc(b1-2)Man(a1-3)[GlcNAc(b1-3)Gal(b1-4)GlcNAc(b1-3)Gal(b1-4)GlcNAc(b1-2)Man(a1-6)]Man(b1-4)GlcNAc(b1-4)[Fuc(a1-6)]GlcNAc
# Procedure, shortened: as §1
# [31] = target: GlcNAc(b1-3)Gal(b1-4)GlcNAc(b1-3)Gal(b1-4)GlcNAc(b1-3)Gal(b1-4)GlcNAc(b1-2)[GlcNAc(b1-3)Gal(b1-4)GlcNAc(b1-3)Gal(b1-4)GlcNAc(b1-3)Gal(b1-4)GlcNAc(b1-6)]Man(a1-6)[GlcNAc(b1-3)Gal(b1-4)GlcNAc(b1-3)Gal(b1-4)GlcNAc(b1-3)Gal(b1-4)GlcNAc(b1-2)Man(a1-3)]Man(b1-4)GlcNAc(b1-4)[Fuc(a1-6)]GlcNAc
# Procedure, shortened: as §1
# [32] = target: Man(a1-2)Man(a1-3)Man
# Procedure, shortened: as §1
# [33] = target: Man(a1-3)[Man(a1-6)]Man(b1-4)GlcNAc(b1-4)GlcNAc
# Procedure, shortened: as §1
# [34] = target: Neu5Ac(a2-3)Gal(b1-3)GlcNAc(b1-3)GalNAc
# Procedure, shortened: as §1
# [35] = target: Neu5Ac(a2-3)Gal(b1-3)[Fuc(a1-4)]GlcNAc
# Procedure, shortened: as §1
# [36] = target: Neu5Ac(a2-3)Gal(b1-4)GlcNAc(b1-2)Man(a1-3)[Neu5Ac(a2-3)Gal(b1-4)GlcNAc(b1-2)Man(a1-6)]Man(b1-4)GlcNAc(b1-4)[Fuc(a1-6)]GlcNAc
# Procedure, shortened: as §1
# [37] = target: Neu5Ac(a2-3)Gal(b1-4)[Fuc(a1-3)]GlcNAc(b1-3)GalNAc
# Procedure, shortened: as §1
# [38] = target: Neu5Ac(a2-6)Gal(b1-4)GlcNAc(b1-2)Man
# Procedure, shortened: as §1
# [39] = target: Neu5Ac(a2-6)Gal(b1-4)GlcNAc(b1-2)Man(a1-3)[GlcNAc(b1-2)Man(a1-6)]Man(b1-4)GlcNAc(b1-4)GlcNAc
# Procedure, shortened: as §1
# [40] = target: Neu5Ac(a2-6)Gal(b1-4)GlcNAc(b1-2)Man(a1-3)[Neu5Ac(a2-6)Gal(b1-4)GlcNAc(b1-2)Man(a1-6)]Man(b1-4)GlcNAc(b1-4)GlcNAc
# Procedure, shortened: as §1
# [41] = target: Neu5Ac(a2-6)Gal(b1-4)GlcNAc(b1-2)Man(a1-6)Man(b1-4)GlcNAc(b1-4)GlcNAc
# Procedure, shortened: as §1
# [42] = target: Neu5Ac(a2-6)GlcNAc(b1-4)GlcNAc(b1-4)GlcNAc
# Procedure, shortened: as §1
# [43] = target: Neu5Ac(a2-8)Neu5Gc(a2-3)Gal(b1-4)GlcNAc
# Procedure, shortened: as §1
# [44] = target: Neu5Gc(a2-3)Gal(b1-4)Glc
# Procedure, shortened: as §1
# [45] = target: Neu5Gc(a2-6)GalNAc
# Procedure, shortened: as §1
# [46] = target: Neu5Gc(a2-8)Neu5Gc(a2-3)Gal(b1-4)GlcNAc(b1-3)Gal(b1-4)GlcNAc
# Procedure, shortened: as §1
binder,measurement,setting,value
B1,glycan array binding signal (z-score),[1],0.373
same,glycan array binding signal (z-score),[2],-0.892
same,glycan array binding signal (z-score),[3],1.56
same,glycan array binding signal (z-score),[4],0.425
same,glycan array binding signal (z-score),[5],-0.35
same,glycan array binding signal (z-score),[6],2.03
same,glycan array binding signal (z-score),[7],0.501
same,glycan array binding signal (z-score),[8],1.81
same,glycan array binding signal (z-score),[9],-0.059
same,glycan array binding signal (z-score),[10],-0.366
same,glycan array binding signal (z-score),[11],-0.107
same,glycan array binding signal (z-score),[12],2.96
same,glycan array binding signal (z-score),[13],-0.56
same,glycan array binding signal (z-score),[14],0.851
same,glycan array binding signal (z-score),[15],-0.81
same,glycan array binding signal (z-score),[16],0.081
same,glycan array binding signal (z-score),[17],2.92
same,glycan array binding signal (z-score),[18],0.227
same,glycan array binding signal (z-score),[19],-0.667
same,glycan array binding signal (z-score),[20],0.126
same,glycan array binding signal (z-score),[21],-0.017
same,glycan array binding signal (z-score),[22],1.87
same,glycan array binding signal (z-score),[23],-0.306
same,glycan array binding signal (z-score),[24],0.403
same,glycan array binding signal (z-score),[25],0.371
same,glycan array binding signal (z-score),[26],-0.213
same,glycan array binding signal (z-score),[27],-0.188
same,glycan array binding signal (z-score),[28],-0.384
same,glycan array binding signal (z-score),[29],1.56
same,glycan array binding signal (z-score),[30],1.62
same,glycan array binding signal (z-score),[31],2.65
same,glycan array binding signal (z-score),[32],-1
same,glycan array binding signal (z-score),[33],0.478
same,glycan array binding signal (z-score),[34],-0.439
same,glycan array binding signal (z-score),[35],1.67
same,glycan array binding signal (z-score),[36],-0.211
same,glycan array binding signal (z-score),[37],1.33
same,glycan array binding signal (z-score),[38],-0.379
same,glycan array binding signal (z-score),[39],-0.096
same,glycan array binding signal (z-score),[40],-0.145
same,glycan array binding signal (z-score),[41],0.342
same,glycan array binding signal (z-score),[42],0.337
same,glycan array binding signal (z-score),[43],18.8
same,glycan array binding signal (z-score),[44],-0.166
same,glycan array binding signal (z-score),[45],-0.168
same,glycan array binding signal (z-score),[46],-0.969
